The structures appear in SMILES notation. Entries with a potency or affinity are not part of this list. Inconclusive results are not listed. The source made the active and inactive calls. The rule behind the calls is not given here.

The test deals with CAAX prenyl protease 1 (Saccharomyces cerevisiae (strain ATCC 204508 / S288c)) (UniProt P47154). Briefly: yeast CAAX protease Ste24 inhibition – biochemical, S. cerevisiae, plate reader, cherry-pick, dose response (AID 488815). As to conditions: series mostly up to 10 µM.
Chain of CAAX prenyl protease 1 (Saccharomyces cerevisiae (strain ATCC 204508 / S288c)) (P47154 whole entry, looked up): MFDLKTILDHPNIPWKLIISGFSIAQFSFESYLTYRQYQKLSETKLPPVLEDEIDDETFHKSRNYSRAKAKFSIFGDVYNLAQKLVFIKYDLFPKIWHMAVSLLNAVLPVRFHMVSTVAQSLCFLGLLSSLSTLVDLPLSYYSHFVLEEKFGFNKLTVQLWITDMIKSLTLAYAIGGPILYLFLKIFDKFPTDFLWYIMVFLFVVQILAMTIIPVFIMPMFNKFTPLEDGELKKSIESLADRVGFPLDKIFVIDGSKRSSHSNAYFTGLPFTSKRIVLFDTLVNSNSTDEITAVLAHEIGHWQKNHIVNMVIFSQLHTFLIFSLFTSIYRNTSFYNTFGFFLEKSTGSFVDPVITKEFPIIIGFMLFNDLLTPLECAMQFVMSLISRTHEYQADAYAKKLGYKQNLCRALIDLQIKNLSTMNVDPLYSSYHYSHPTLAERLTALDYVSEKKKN
In the case of `O=C(CN(C1CCCCC1)C1CCCCC1)N1CCc2ccccc2C1`, the compound was classed as inactive. Next, `Cc1cc(C)n2nc(CC(=O)NNC(=O)c3ccc(N(C)C)cc3)nc2n1`: “inactive”; `COC(C/C=C/[C@@H](O)[C@H](C)OCc1ccccc1)OC`: “inactive”; `Cc1cc2cc(C(=O)N3CCc4c([nH]c5ccccc45)C3c3ccccn3)ccc2o1` (centres undefined): “inactive”.
